Compounds without any hit were thinned out: in the full panel of roughly 83,000, 20% have a hit.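 Assay: single dose, 48 h. Readout: percent growth (0 = no net growth; negative = cell death). Active: <10.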 Active and inactive are the calls of the source.
Experiments:
Assay in all cases: NCI-60 one-dose screen, 48 h (100 = growth as untreated, 0 = no growth, -100 = all killed)
NCI-H23 lung = conditions: 10 µM unless noted
NCI-H322M lung = conditions: 10 µM unless noted
HOP-62 NSCLC = conditions: 10 µM unless noted
NCI-H460 lung = conditions: 10 µM unless noted
HOP-92 NSCLC = conditions: 10 µM unless noted
A549/ATCC NSCLC = conditions: 10 µM unless noted
786-0 renal = conditions: 10 µM unless noted
COLO 205 colon = conditions: 10 µM unless noted
NCI-H522 lung = conditions: 10 µM

Measured: growth

COc1cc(/C=C/C(=O)CC(=O)/C=C/c2cc(Br)c(OC)c(OC)c2)cc(Br)c1OC
inactive: NCI-H23 lung 100% | NCI-H322M lung 97.6% | HOP-62 NSCLC 93.1% | NCI-H460 lung 109% | HOP-92 NSCLC 93.7% | A549/ATCC NSCLC 96.1% | 786-0 renal 94.3%

Cc1ccc2nc(NC(=O)CSC(=S)N3CCN(C)CC3)sc2c1
inactive: NCI-H23 lung 92.4% | NCI-H322M lung 106% | HOP-62 NSCLC 106% | NCI-H460 lung 106% | HOP-92 NSCLC 94.5% | A549/ATCC NSCLC 95.3% | 786-0 renal 108% | COLO 205 colon 105%

CC(=O)OC[C@]1(C)C=C2C(=O)[C@](C)(O)C3(CC3)C(C)=C2[C@H]1OC(C)=O
inactive: NCI-H23 lung 75% | NCI-H322M lung 98.5% | HOP-62 NSCLC 53.7% | NCI-H460 lung 95.1% | HOP-92 NSCLC 122% | A549/ATCC NSCLC 100% | 786-0 renal 87.8%

Oc1ccccc1/C=N/Nc1nc2ccccc2s1
inactive: NCI-H23 lung 59.4% | NCI-H322M lung 63.1% | HOP-62 NSCLC 49.2% | NCI-H460 lung 15.7% | HOP-92 NSCLC 44.5% | A549/ATCC NSCLC 45% | 786-0 renal 73.4% | COLO 205 colon 38%

Cl.Fc1c[c-]c(-c2ccccn2)c(F)c1.[Pt].c1ccc([PH+](CC[PH+](c2ccccc2)c2ccccc2)c2ccccc2)cc1
active: NCI-H23 lung -77.2% | NCI-H322M lung -98.8% | HOP-62 NSCLC -65.8% | NCI-H460 lung -75.3% | HOP-92 NSCLC -77.4% | NCI-H522 lung -58.4% | A549/ATCC NSCLC -52.9% | 786-0 renal -79.4%

O=c1oc2ccccc2cc1-c1csc(N=Nc2c(O)[nH]c3ccc(Br)cc23)n1
inactive: NCI-H23 lung 98.6% | NCI-H322M lung 102% | HOP-62 NSCLC 104% | NCI-H460 lung 100% | HOP-92 NSCLC 123% | NCI-H522 lung 99.5% | A549/ATCC NSCLC 93.8% | 786-0 renal 103%

COc1ccc(/C=N/NC(=O)c2cnn(CC(O)Cc3ccccc3)c2N)cc1OC1CCCC1 (configuration not stated)
inactive: NCI-H23 lung 93.2% | NCI-H322M lung 103% | HOP-62 NSCLC 85.5% | NCI-H460 lung 98.5% | HOP-92 NSCLC 86.5% | NCI-H522 lung 92.7% | A549/ATCC NSCLC 96.3% | 786-0 renal 97.9%

COc1cc2oc(-c3ccc(O)cc3)cc(=O)c2c(O)c1I
inactive: NCI-H23 lung 99.6% | NCI-H322M lung 108% | HOP-62 NSCLC 126% | NCI-H460 lung 101% | HOP-92 NSCLC 113% | A549/ATCC NSCLC 96.7% | 786-0 renal 100%

O=C1CC(c2ccsc2)c2snc(-c3ccc(Cl)cc3)c2N1 (configuration not stated)
active: COLO 205 colon -42.8%
inactive: NCI-H23 lung 35.9% | NCI-H322M lung 55.7% | HOP-62 NSCLC 37.2% | NCI-H460 lung 10.6% | HOP-92 NSCLC 51.1% | A549/ATCC NSCLC 35.1% | 786-0 renal 39.6%

CCOC(=O)c1cnn(CC(O)c2ccc(F)cc2)c1NC(=O)Nc1ccccc1F (configuration not stated)
inactive: NCI-H23 lung 98.4% | NCI-H322M lung 103% | HOP-62 NSCLC 101% | NCI-H460 lung 105% | HOP-92 NSCLC 102% | NCI-H522 lung 92.2% | A549/ATCC NSCLC 103% | 786-0 renal 90.3%

O=C(NCc1ccc(F)cc1)C1CN(c2ccc(Cl)cc2)N(c2ccc(Cl)cc2)C1=O (configuration not stated)
inactive: NCI-H23 lung 78.8% | NCI-H322M lung 93.1% | HOP-62 NSCLC 60.5% | NCI-H460 lung 48% | HOP-92 NSCLC 91.1% | NCI-H522 lung 52.5% | A549/ATCC NSCLC 48.8% | 786-0 renal 79.1%

O=C1c2ccccc2-c2nnc(-c3ccc(Br)cc3)cc21
active: A549/ATCC NSCLC 1.3%
inactive: NCI-H23 lung 47% | NCI-H322M lung 86.8% | HOP-62 NSCLC 56.3% | NCI-H460 lung 81.6% | HOP-92 NSCLC 78.6% | 786-0 renal 82.3% | COLO 205 colon 99.7%

Cc1c(C(=O)Nc2nc(-c3ccccc3)cs2)nnn1-c1cccc2ccccc12
inactive: NCI-H23 lung 33% [50 µM] | NCI-H322M lung 84.6% [50 µM] | HOP-62 NSCLC 87.9% [50 µM] | NCI-H460 lung 56.4% [50 µM] | HOP-92 NSCLC 70.7% [50 µM] | A549/ATCC NSCLC 43.9% [50 µM] | 786-0 renal 79.8% [50 µM] | COLO 205 colon 69.1% [50 µM]

Nc1nc(-c2ccnc(Cl)c2)nn1-c1nc2ccccc2s1
inactive: NCI-H23 lung 101% | NCI-H322M lung 100% | HOP-62 NSCLC 99.5% | NCI-H460 lung 107% | HOP-92 NSCLC 103% | A549/ATCC NSCLC 103% | 786-0 renal 109% | COLO 205 colon 116%

COc1ccccc1-n1c(SCc2cc(OC)c(OC)c(OC)c2)nc2ccc(Cl)cc2c1=O
inactive: NCI-H23 lung 36.1% | NCI-H322M lung 55.1% | HOP-62 NSCLC 51.8% | NCI-H460 lung 10.8% | HOP-92 NSCLC 42.9% | A549/ATCC NSCLC 31.1% | 786-0 renal 51.1% | COLO 205 colon 28%

CCOC(=O)C1=C(C)N2C(=NC3=C(CCCC/C3=C\c3ccccc3)C2c2ccccc2)S1 (configuration not stated)
active: HOP-92 NSCLC -2.46%
inactive: NCI-H23 lung 95.5% | NCI-H322M lung 92% | HOP-62 NSCLC 117% | NCI-H460 lung 99.1% | A549/ATCC NSCLC 99.1% | 786-0 renal 96.6% | COLO 205 colon 117%

Cc1ccccc1-n1nnc(C(=O)Nc2ccc(-c3ccccc3)cn2)c1C
inactive: NCI-H23 lung 38.1% [50 µM] | NCI-H322M lung 81.3% [50 µM] | HOP-62 NSCLC 93.7% [50 µM] | NCI-H460 lung 61.9% [50 µM] | HOP-92 NSCLC 74.3% [50 µM] | A549/ATCC NSCLC 29.8% [50 µM] | 786-0 renal 62.1% [50 µM] | COLO 205 colon 40.2% [50 µM]

Cc1ccc2nc(NC(=O)CSC(=S)N3CCN(Cc4ccccc4)CC3)sc2c1
active: NCI-H23 lung 1.13% | NCI-H322M lung -71.8% | HOP-62 NSCLC -59.1% | NCI-H460 lung -70.9% | HOP-92 NSCLC -55.4% | A549/ATCC NSCLC 1.71% | 786-0 renal -21.1% | COLO 205 colon -63.3%

COc1cc(-c2nc(SC(C)C)nc(Nc3ccccc3C)c2C#N)cc(OC)c1OC
inactive: NCI-H23 lung 105% | NCI-H322M lung 106% | HOP-62 NSCLC 104% | NCI-H460 lung 107% | HOP-92 NSCLC 110% | A549/ATCC NSCLC 101% | 786-0 renal 108% | COLO 205 colon 117%

CCN1CCN(C(=S)SCC(=O)Nc2nc3ccc(OC)cc3s2)CC1
inactive: NCI-H23 lung 100% | NCI-H322M lung 92.3% | HOP-62 NSCLC 97.2% | NCI-H460 lung 113% | HOP-92 NSCLC 83.8% | A549/ATCC NSCLC 99.5% | 786-0 renal 107% | COLO 205 colon 112%

Cc1cc(=O)oc2c1ccc1oc(C(=O)c3ccccc3)c(C)c12
inactive: NCI-H23 lung 82.1% | NCI-H322M lung 112% | HOP-62 NSCLC 115% | NCI-H460 lung 85% | HOP-92 NSCLC 105% | A549/ATCC NSCLC 93.8% | 786-0 renal 99.5% | COLO 205 colon 93.5%

Oc1ccc2ccccc2c1C1NN=C(c2ccccc2)S1 (configuration not stated)
active: NCI-H460 lung -27.8% | 786-0 renal 6.82%
inactive: NCI-H23 lung 35% | NCI-H322M lung 29.2% | HOP-62 NSCLC 28.8% | HOP-92 NSCLC 42.8% | A549/ATCC NSCLC 18% | COLO 205 colon 16.6%

CC(=O)c1cc(C)c(OC(=O)c2ccccc2)c(C)c1
inactive: NCI-H23 lung 89.8% | NCI-H322M lung 119% | HOP-62 NSCLC 96.8% | NCI-H460 lung 106% | HOP-92 NSCLC 96.1% | 786-0 renal 100% | COLO 205 colon 93.9%

Fc1c[c-]c(-c2ccccn2)c(F)c1.Fc1c[c-]c(-c2ccccn2)c(F)c1.[Cl][Pt+].[Cl][Pt+].c1ccc([PH+](C[PH+](c2ccccc2)c2ccccc2)c2ccccc2)cc1
inactive: NCI-H322M lung 66.6% | HOP-62 NSCLC 20.9% | A549/ATCC NSCLC 20.6% | 786-0 renal 31.8%
active: NCI-H23 lung -6.3% | NCI-H460 lung 8.7% | HOP-92 NSCLC 2.42% | COLO 205 colon -65.2%

O=c1[nH]c(-c2ccccn2)nc2sc3c(c12)CCCCCC3
inactive: NCI-H23 lung 48.7% | NCI-H322M lung 46.8% | HOP-62 NSCLC 43% | NCI-H460 lung 15.9% | A549/ATCC NSCLC 23.2% | 786-0 renal 46.1% | COLO 205 colon 33%
active: HOP-92 NSCLC -2.86%

O=c1nc(NO)[nH]c(=O)n1Cc1ccccc1
active: HOP-92 NSCLC -3.57%
inactive: NCI-H23 lung 105% | NCI-H322M lung 120% | HOP-62 NSCLC 110% | NCI-H460 lung 109% | A549/ATCC NSCLC 111% | 786-0 renal 101% | COLO 205 colon 128%

Cc1cc(=O)[nH]n1-c1cc(Cl)ccc1N
inactive: NCI-H23 lung 107% | NCI-H322M lung 112% | HOP-62 NSCLC 103% | NCI-H460 lung 113% | HOP-92 NSCLC 114% | A549/ATCC NSCLC 105% | 786-0 renal 104% | COLO 205 colon 103%

N#C/C(=C\c1ccc[nH]1)c1cc2ccccc2[nH]1
inactive: NCI-H23 lung 39.1% | NCI-H322M lung 87.5% | HOP-62 NSCLC 85.1% | NCI-H460 lung 71.1% | HOP-92 NSCLC 76.9% | A549/ATCC NSCLC 54.2% | 786-0 renal 93.4% | COLO 205 colon 88.6%

COC(=O)/C=C1/CCC2C3CCC4=CC(=O)C(Br)CC4(C)C3C(=O)CC12C (configuration not stated)
inactive: NCI-H23 lung 67.5% | NCI-H322M lung 115% | HOP-62 NSCLC 80.6% | NCI-H460 lung 59.3% | HOP-92 NSCLC 76.6% | 786-0 renal 83.8% | COLO 205 colon 80.2%
